Growth data for 13 compounds are collected here from PubChem BioAssay (NCI).

Test systems include SK-MEL-2 melanoma; EKVX NSCLC; SN12C renal; UO-31 renal; TK-10 renal; ACHN renal; CAKI-1 renal; A498 renal; CCRF-CEM leukemia; MOLT-4 leukemia.
Assay in all cases: NCI-60 one-dose screen, 48 h (100 = growth as untreated, 0 = no growth, -100 = all killed)
Holding throughout (settings): 10 µM unless noted

About 83,000 compounds went through this panel and 20% of them were active in at least one assay; those are over-represented in the sample as a whole.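 Negative percent growth values reflect cell death: -40 means 40% of the cells present at the start died, and -100 means all died.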 A number with no mark means an inactive call. Activity calls are given as the source filed them. Rule for the calls: active = growth percent below 10; inactive = the rest.

As to `N#CC1C=CN(CC(N)=O)c2ccc3cccnc3c21` (stereo not given), the growth with SK-MEL-2 melanoma is 116%; in the assay with EKVX NSCLC, 97.9%; in the assay on SN12C renal, 96.3%; in the assay with UO-31 renal it was 97.9%; in the assay with TK-10 renal it was 115%; with ACHN renal it was 104%. Moreover, the growth in the assay on CAKI-1 renal is 91.2%; in the assay on A498 renal, 85.9%; in the assay with CCRF-CEM leukemia, 78%; with MOLT-4 leukemia, 98%.
As for `CNC(=O)c1cc(Oc2ccc3nc(NC(C)=O)sc3c2)ccn1`, the growth in the assay on SK-MEL-2 melanoma was 94.9%; with EKVX NSCLC, 97.8%; in the assay on SN12C renal it was 106%; in the assay with UO-31 renal, 95%; in the assay with TK-10 renal it was 104%; with ACHN renal, 104%. Further, the growth in the assay on CAKI-1 renal is 89.2%; in the assay with A498 renal, 106%; with CCRF-CEM leukemia, 94.7%; in the assay on MOLT-4 leukemia it was 90.4%.
In the case of `COc1cnc2c(c1)C(=O)c1c-2n(CCCNCCO)c(=O)c2ccncc12`, the growth with SK-MEL-2 melanoma was -2.38% (active); with EKVX NSCLC it was 19.7%; with SN12C renal it was 4.98% (active); with UO-31 renal, -19.8% (active); in the assay on TK-10 renal, 15.9%; with ACHN renal, -49.8% (active). Besides, the growth with CAKI-1 renal was 28.7%; in the assay on A498 renal it was -33.3% (active); with CCRF-CEM leukemia it was 11.1%; in the assay with MOLT-4 leukemia, -7.69% (active).
Consider `C/C(=C(/c1ccc(Cl)cc1)c1ccc(OCCN2CCCC2)cc1)c1ccc(Cl)cc1`, for which the growth with SK-MEL-2 melanoma is 93.9%; with EKVX NSCLC, 90.7%; in the assay on SN12C renal it was 85.5%; in the assay with UO-31 renal, 65.7%; in the assay on TK-10 renal, 94.6%; in the assay with ACHN renal, 104%. Also, the growth is 88.5% in the assay on CAKI-1 renal, 97.9% in the assay on A498 renal, 61.7% with CCRF-CEM leukemia and 62.9% with MOLT-4 leukemia.
As to `O=C(c1ccc(Cl)cc1)N1CCN(c2ccnc3cc(Cl)ccc23)CC1`, the growth is 88.9% in the assay with SK-MEL-2 melanoma; 96.4% with EKVX NSCLC; 91.2% with SN12C renal; 58% in the assay with UO-31 renal; 108% with TK-10 renal; 85.8% with ACHN renal. For the same compound, the growth is 85.7% with CAKI-1 renal, 55.6% in the assay on A498 renal, 90.9% with CCRF-CEM leukemia and 87.1% in the assay with MOLT-4 leukemia.
Take `CCN(CC)CCNC(=O)c1cn2ncnc(Oc3ccc(NC(=O)Nc4ccc(Cl)c(C(F)(F)F)c4)c(F)c3)c2c1C`: the growth with SK-MEL-2 melanoma was -36.9% (active); in the assay on EKVX NSCLC, 24.5%; in the assay with SN12C renal, 62.5%; in the assay with UO-31 renal, -53% (active); with TK-10 renal it was 27.8%; in the assay on ACHN renal, -44.5% (active). In addition, the growth is 39.6% with CAKI-1 renal, 21.1% in the assay with A498 renal, 4.8% (active) in the assay with CCRF-CEM leukemia and -20.8% (active) in the assay on MOLT-4 leukemia.
For `CCOC(=O)c1c(C)c2c(n1C)CSc1cc(C(=O)c3ccccc3)c(=O)[nH]c1-2`, the growth is 122% [100 µM] with SK-MEL-2 melanoma; 71.8% [100 µM] in the assay on EKVX NSCLC; 103% [100 µM] in the assay on SN12C renal; 84.7% [100 µM] with UO-31 renal; 103% [100 µM] with TK-10 renal; 84.9% [100 µM] with ACHN renal. The growth was 66% [100 µM] in the assay with CAKI-1 renal, 87.7% [100 µM] with A498 renal, 106% [100 µM] in the assay with CCRF-CEM leukemia and 87.3% [100 µM] in the assay on MOLT-4 leukemia.
With `COc1ccc2cc(C(=O)c3coc4ccc(O)cc34)ccc2c1`, the growth with SK-MEL-2 melanoma was 97%; in the assay on EKVX NSCLC it was 103%; with SN12C renal, 98.8%; in the assay with UO-31 renal it was 68.4%; in the assay with TK-10 renal, 103%; with ACHN renal, 107%. For the same compound, the growth in the assay with CAKI-1 renal is 92.6%; in the assay with A498 renal it was 105%; in the assay on CCRF-CEM leukemia it was 56.4%; in the assay with MOLT-4 leukemia, 81.1%.
Take `C=C(C)[C@@H]1CC[C@]2(C(=O)OC)CC[C@]3(C)[C@H](CC[C@@H]4[C@@]5(C)C/C(=C/NC(N)=S)C(=O)C(C)(C)[C@@H]5CC[C@]43C)[C@@H]12`: the growth with SK-MEL-2 melanoma was 103%; with EKVX NSCLC, 91.3%; in the assay with SN12C renal it was 58.9%; in the assay with UO-31 renal, 73.4%; with TK-10 renal, 111%; in the assay on ACHN renal it was 77.6%. Further, the growth in the assay with CAKI-1 renal was 66.4%; with A498 renal, 114%; with CCRF-CEM leukemia it was 84.7%; in the assay with MOLT-4 leukemia it was 70.3%.
For `Cc1nc(-c2ccccc2)cc2c(O)c(C(=O)NN)[nH]c(=O)c12`, the growth in the assay on SK-MEL-2 melanoma is 93.3%; in the assay with EKVX NSCLC, 111%; with SN12C renal, 90.9%; in the assay with UO-31 renal, 97.4%; in the assay on TK-10 renal it was 161%; in the assay with ACHN renal, 109%. For the same compound, the growth in the assay with CAKI-1 renal is 114%; with A498 renal, 100%; in the assay on CCRF-CEM leukemia, 95.1%; in the assay on MOLT-4 leukemia it was 102%.
As to `COC(=O)c1ccc2c(c1)C(=O)c1c-2n(CCCN)c(=O)c2cc([N+](=O)[O-])ccc12`, the growth was -49.8% (active) in the assay on SK-MEL-2 melanoma; -87.7% (active) in the assay on EKVX NSCLC; -100% (active) in the assay on SN12C renal; -100% (active) in the assay with UO-31 renal; -83% (active) in the assay on TK-10 renal; -100% (active) with ACHN renal. In addition, the growth in the assay on CAKI-1 renal is -94.2% (active); in the assay on A498 renal, -100% (active); with CCRF-CEM leukemia, -83.9% (active); with MOLT-4 leukemia, -58.6% (active).
On to `COc1ccc(-c2nnc(-c3ccc4c(c3)nc(-c3ccncc3)n4C3CCCCC3)o2)cc1`, for which the growth with SK-MEL-2 melanoma is 77.3%; with EKVX NSCLC, 64%; in the assay on SN12C renal, 83.8%; in the assay on UO-31 renal, 38.3%; with TK-10 renal, 75%; in the assay with ACHN renal, 89.2%. Further, the growth is 89.7% in the assay with CAKI-1 renal, 73.9% in the assay with A498 renal, 55.5% with CCRF-CEM leukemia and 44.3% in the assay on MOLT-4 leukemia.
Consider `CCN(CC)C(=S)SC(SC(=S)N(CC)CC)C(=O)c1nnn(-c2ccc([N+](=O)[O-])cc2)c1C`, for which the growth with SK-MEL-2 melanoma was 91.6%; in the assay on EKVX NSCLC, 97.2%; in the assay on SN12C renal, 96.4%; in the assay with UO-31 renal it was 80.5%; in the assay on TK-10 renal, 107%; with ACHN renal, 98.7%. The growth in the assay on CAKI-1 renal was 89.5%; in the assay on A498 renal it was 67.3%; in the assay on CCRF-CEM leukemia, 68.3%; in the assay on MOLT-4 leukemia it was 92.5%.
